From PubChem BioAssay (NCATS)
Where “and” joins values, the source holds several entries; their conditions need not be identical. Equal entries are not always repeated. Results filed as inconclusive are left out. The list shows a part of the results. Calls of active or inactive are those of the source. Unless noted, calls come from the whole dose curve; as a rule, active = well fitted curve in the direction sought with a large enough effect; inconclusive = small, poorly fitted or top-dose-only effect, or another doubt; inactive = no such curve, though single readings can be large; an effect the other way counts as inactive or inconclusive.

Legend:
[1] = Validation of Assay for Modulators of Lamin A Splicing (AID 1459; active = well fitted curve in the direction sought with a large enough effect in the signal ratio; the % refers to the signal ratio;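 note: cells exposed to compound for two days before reading; 0% is about no effect; ratio rise marks activators and ratio drop marks inhibitors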)
Procedure, shortened: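 Splicing correction read as GFP (500-530 nm) over DsRed2 (575-640 nm) object intensity after 48 h compound exposure of reporter HeLa S3 clones (600 cells/well, 2% FBS medium); ancitabine and cycloheximide titrations, 0.5% DMSO as vehicle.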

[2] = Counterscreen for APE1 Inhibitors: Fluorescent Dye Displacement Validation Assay (AID 1707);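 note: plate controls were ThO with dsDNA and no compound for no effect and ThO without dsDNA for full effect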
Procedure, shortened: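 ThO 250 nM + dsDNA 50 nM (THF abasic site, 5'-TAMRA), Tris-HCl pH7.5/50mM NaCl/2 mM MgCl2/0.01% Tween-20; compounds pin-transferred; ex 480/em 540 nm endpoint. Neutral = no compound; no-DNA ThO wells = negative control.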

[3] = target: Endonuclease 4 (Escherichia coli (strain K12)) (UniProt P0A6C1); assay: Counterscreen for APE1 Inhibitors: qHTS Validation Assay for Inhibitors of Endonuclease IV (AID 1708); note: % is set by controls: 0 for no effect and ±100 for the full control effect
Procedure, shortened: (§1)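 Enzymatic AP-site incision assay using a double-stranded THF substrate labelled with TAMRA and BHQ-2; released fluorescence signals activity. Enzyme 2 nM, substrate 50 nM, 15 min compound preincubation.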

[4] = qHTS for differential inhibitors of proliferation of Plasmodium falciparum line 7G8 (AID 1815);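 note: parasite growth measured after three days of incubation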; note: potency is the fitted concentration of half-maximal effect;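 for activity change, negative = inhibition: plate controls were vehicle wells for no effect and reference inhibitor wells for full effect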
[5] = qHTS for differential inhibitors of proliferation of Plasmodium falciparum line GB4 (AID 1816); conditions: Potency: Plasmodium falciparum GB4 proliferation inhibition;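 note: parasite growth measured after 72 h incubation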; note: potency is the fitted concentration of half-maximal effect;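 for activity change, negative = inhibition: 0% = vehicle DMSO and -100% = reference inhibitor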
[6] = qHTS for differential inhibitors of proliferation of Plasmodium falciparum line 3D7 (AID 1876); note: potency is the fitted concentration of half-maximal effect
[7] = qHTS for differential inhibitors of proliferation of Plasmodium falciparum line D10 (AID 1877);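 note: parasites grown with compound for 72 h before DNA staining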; note: potency is the fitted concentration of half-maximal effect;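 for activity change, negative = inhibition: plate controls were vehicle wells for no effect and reference inhibitor wells for full effect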
[8] = qHTS for differential inhibitors of proliferation of Plasmodium falciparum line Dd2 (AID 1882); conditions: Potency: Plasmodium falciparum Dd2 proliferation inhibition; note: nearly all actives have a fitted effect of over 65% in size; note: potency is the fitted concentration of half-maximal effect;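 for activity change, negative = inhibition: compound exposure of 72 h on infected erythrocytes; plate controls were DMSO vehicle for no effect and 0.29 µM artemisinin for full effect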
Procedure, shortened: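 SYBR Green I DNA fluorescence read-out, ex 485/em 535 nm. Signals were normalized to 0.29 uM artemisinin and DMSO wells, then corrected using vehicle-only plates flanking each stack. Parasite growth ran 72 h in erythrocytes before lysis.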

[9] = qHTS for differential inhibitors of proliferation of Plasmodium falciparum line W2 (AID 1883); conditions: Potency: Plasmodium falciparum W2 proliferation inhibition;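 note: parasites grown with compound for 72 h before lysis and staining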; note: potency is the fitted concentration of half-maximal effect;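 for activity change, negative = inhibition: 0% = vehicle wells and -100% = control inhibitor wells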
[10] = qHTS for differential inhibitors of proliferation of Plasmodium falciparum line HB3 (AID 1886); conditions: Potency: Plasmodium falciparum HB3 proliferation inhibition;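 note: parasites grown with compound for 72 h before SYBR Green readout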; note: potency is the fitted concentration of half-maximal effect;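 for activity change, negative = inhibition: plate controls were vehicle for no effect and reference inhibitor for full effect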
[11] = qHTS Assay for Modulators of Human Peripheral Myelin Protein 22 (PMP22) Expression/Activity (AID 1967; active = well fitted curve in the direction sought with a large enough effect in the signal ratio; the % refers to the signal ratio;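 note: 0% = untreated cells and 100% end not stated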)
Procedure, shortened: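 Readout is the corrected green/red luminescence ratio after 24 h compound exposure, normalised to untreated cells (0%). Engineered MSC80 mouse Schwann cells express green luciferase from the mouse Pmp22 promoter and red luciferase from EF-alpha as internal control.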

[12] = target: Ferritin light chain (Equus caballus) (UniProt P02791); assay: qHTS Validation Assay for Identification of Novel General Anesthetics (AID 2323); note: % is set by controls: 0 for no effect and ±100 for the full control effect
Procedure, shortened: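 Competitive displacement of the profluorescent anesthetic 1-AMA (50% saturated, PBS) from 10 uM apoferritin, 10 min, room temperature. Activity is normalized 380/535 nm fluorescence; concentration-response fitted with a four-parameter Hill equation.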

[13] = target: ATP-dependent DNA helicase Q1 (Homo sapiens) (UniProt P46063); assay: qHTS Validation Assay for Inhibitors of RecQ-Like Dna Helicase 1 (RECQ1) (AID 2353);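 note: plate controls were DMSO vehicle for no effect and enzyme-free control for full effect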
Procedure, shortened: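 50 nM RECQ1T1 preincubated 15 min with compound in Tris pH 8.0 buffer with MgCl2, DTT, Tween-20 and 2.5 ug/ml poly(dI-dC); started with 200 nM TAMRA/BHQ-2 forked duplex and 2 mM ATP. Unwinding read as fluorescence (525/598 nm), two reads 2 h apart.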

[14] = target: RecQ-like DNA helicase BLM (Homo sapiens) (UniProt P54132); assay: qHTS Validation Assay for Inhibitors of Bloom's syndrome helicase (BLM) (AID 2364);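 note: plate controls were DMSO vehicle for no effect and enzyme-free control for full effect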
Procedure, shortened: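 Forked 20-bp duplex substrate (200 nM, TAMRA/BHQ-2) plus 2 mM ATP added after 15 min compound preincubation with 50 nM enzyme, pH 8.0, poly(dI-dC) 2.5 ug/ml. Strand separation followed by fluorescence (525/598 nm) over 2 h, normalized to enzyme-free and DMSO controls.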

[15] = target: Endonuclease 4 (Escherichia coli (strain K12)) (UniProt P0A6C1); assay: Counterscreen for APE1 Inhibitors: qHTS Assay for Inhibitors of Endonuclease IV (AID 2565);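 note: plate controls were uninhibited enzyme wells for no effect and no enzyme buffer wells for full effect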
Procedure, shortened: as §1

[16] = target: DNA repair nuclease/redox regulator APEX1 (Homo sapiens) (UniProt P27695); assay: qHTS Validation Assay for Inhibitors of the Human Apurinic/apyrimidinic Endonuclease 1 (APE1) (AID 1705;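 note: TAMRA fluorescence gain over two minutes as APE1 cuts a quenched THF abasic duplex; % is set by controls: 0 for no effect and ±100 for the full control effect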)
Procedure, shortened: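 Activity read as rising fluorescence (598 nm emission, 525 nm excitation) from incision of a TAMRA/BHQ-2 duplex carrying a THF abasic site (50 nM). Compound and enzyme sat 15 min at RT before substrate start; signal change between first and third 60-s reads.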

[17] = target: alpha-glucosidase (Oryza sativa, rice) (UniProt Q653V4); assay: Counterscreen for Glucocerebrosidase Inhibitors: qHTS Assay for Rice alpha-Glucosidase at pH 5.0 (AID 997);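 note: 0% = full activity with enzyme and -100% = basal without enzyme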
Procedure, shortened: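 Rice alpha-glucosidase (4 nM final) with 400 uM 4-methylumbelliferyl-alpha-D-glucopyranoside in citrate buffer pH 5.0, 20 min at room temperature, stopped at pH 10; fluorescence 365/440 nm, compounds 0.7 nM–77 uM, AC50 from Hill fits.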

[18] = qHTS Assay for Lipid Storage Modulators (AID 1519; calls by dose curve; for activity change, negative = inhibition: % is set by controls: 0 for no effect and ±100 for the full control effect); conditions: Drosophila S3 cells, BODIPY lipid droplet/cell ratio, laser cytometry, cells loaded with oleic acid; for activity change, negative = inhibition: at 57.5 µM (top of the series)
Procedure, shortened: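 Cells seeded at 5,000 per well were treated with compounds over a concentration series and loaded with oleic acid (400 uM, as added). Lipid droplet fluorescence (488 nm excitation, 500-530 nm channel) was read by laser-scanning cytometry and normalized to 20 uM Triacsin C.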

[19] = measured here: cell count channel max response
[20] = measured here: lipid channel max response

Chain of RecQ-like DNA helicase BLM (Homo sapiens) (P54132 whole entry, looked up): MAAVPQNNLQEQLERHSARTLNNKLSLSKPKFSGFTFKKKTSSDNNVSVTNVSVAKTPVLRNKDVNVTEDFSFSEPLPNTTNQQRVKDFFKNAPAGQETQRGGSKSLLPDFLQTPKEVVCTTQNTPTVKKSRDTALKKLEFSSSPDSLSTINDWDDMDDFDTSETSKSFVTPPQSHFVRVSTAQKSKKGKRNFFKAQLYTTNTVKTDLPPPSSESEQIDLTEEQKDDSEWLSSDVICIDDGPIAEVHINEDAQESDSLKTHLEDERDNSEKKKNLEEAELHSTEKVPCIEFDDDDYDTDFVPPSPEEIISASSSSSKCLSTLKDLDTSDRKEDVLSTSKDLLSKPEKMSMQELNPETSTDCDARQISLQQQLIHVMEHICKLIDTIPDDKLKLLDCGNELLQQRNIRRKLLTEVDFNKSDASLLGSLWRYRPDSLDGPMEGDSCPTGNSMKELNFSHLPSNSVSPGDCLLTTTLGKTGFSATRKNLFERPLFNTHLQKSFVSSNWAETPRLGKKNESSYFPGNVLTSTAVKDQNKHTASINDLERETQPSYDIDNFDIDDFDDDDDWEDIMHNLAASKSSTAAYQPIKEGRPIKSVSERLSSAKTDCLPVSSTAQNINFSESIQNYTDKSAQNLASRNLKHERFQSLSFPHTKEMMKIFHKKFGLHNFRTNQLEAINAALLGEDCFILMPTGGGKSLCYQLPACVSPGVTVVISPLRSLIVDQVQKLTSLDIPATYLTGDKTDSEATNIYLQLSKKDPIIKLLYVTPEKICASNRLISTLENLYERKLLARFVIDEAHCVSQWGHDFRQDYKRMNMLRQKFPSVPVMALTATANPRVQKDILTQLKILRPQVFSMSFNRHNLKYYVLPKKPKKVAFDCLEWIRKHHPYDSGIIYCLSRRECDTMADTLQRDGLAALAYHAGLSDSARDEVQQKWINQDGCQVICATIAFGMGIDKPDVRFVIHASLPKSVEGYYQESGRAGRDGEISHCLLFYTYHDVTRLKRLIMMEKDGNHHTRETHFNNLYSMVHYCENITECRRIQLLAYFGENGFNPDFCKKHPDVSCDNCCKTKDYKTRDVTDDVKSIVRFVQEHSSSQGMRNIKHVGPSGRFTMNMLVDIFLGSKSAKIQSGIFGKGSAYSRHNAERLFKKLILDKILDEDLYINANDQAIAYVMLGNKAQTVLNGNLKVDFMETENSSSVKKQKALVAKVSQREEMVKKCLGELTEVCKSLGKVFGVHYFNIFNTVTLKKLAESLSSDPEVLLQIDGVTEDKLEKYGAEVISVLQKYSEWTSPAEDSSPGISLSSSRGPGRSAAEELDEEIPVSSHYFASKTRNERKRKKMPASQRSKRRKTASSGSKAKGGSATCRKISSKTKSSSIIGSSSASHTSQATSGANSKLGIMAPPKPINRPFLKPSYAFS
Chain of Ferritin light chain (Equus caballus) (P02791 2-175 limits assumed): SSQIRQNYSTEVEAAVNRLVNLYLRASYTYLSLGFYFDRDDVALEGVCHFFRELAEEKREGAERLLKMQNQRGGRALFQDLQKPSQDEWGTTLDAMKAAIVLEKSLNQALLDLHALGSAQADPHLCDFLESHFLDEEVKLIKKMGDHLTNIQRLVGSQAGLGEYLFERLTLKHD
Chain of DNA repair nuclease/redox regulator APEX1 (Homo sapiens) (P27695 whole entry, looked up): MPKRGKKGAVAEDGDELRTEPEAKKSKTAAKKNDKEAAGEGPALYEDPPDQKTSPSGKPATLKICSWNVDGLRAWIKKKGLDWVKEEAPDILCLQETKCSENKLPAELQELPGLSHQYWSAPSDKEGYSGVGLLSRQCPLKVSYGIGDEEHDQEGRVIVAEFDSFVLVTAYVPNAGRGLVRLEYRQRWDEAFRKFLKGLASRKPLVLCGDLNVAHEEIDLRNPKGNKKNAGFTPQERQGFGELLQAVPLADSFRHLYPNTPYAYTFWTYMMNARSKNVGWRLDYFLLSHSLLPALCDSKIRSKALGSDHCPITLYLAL
Chain of ATP-dependent DNA helicase Q1 (Homo sapiens) (P46063 whole entry, looked up): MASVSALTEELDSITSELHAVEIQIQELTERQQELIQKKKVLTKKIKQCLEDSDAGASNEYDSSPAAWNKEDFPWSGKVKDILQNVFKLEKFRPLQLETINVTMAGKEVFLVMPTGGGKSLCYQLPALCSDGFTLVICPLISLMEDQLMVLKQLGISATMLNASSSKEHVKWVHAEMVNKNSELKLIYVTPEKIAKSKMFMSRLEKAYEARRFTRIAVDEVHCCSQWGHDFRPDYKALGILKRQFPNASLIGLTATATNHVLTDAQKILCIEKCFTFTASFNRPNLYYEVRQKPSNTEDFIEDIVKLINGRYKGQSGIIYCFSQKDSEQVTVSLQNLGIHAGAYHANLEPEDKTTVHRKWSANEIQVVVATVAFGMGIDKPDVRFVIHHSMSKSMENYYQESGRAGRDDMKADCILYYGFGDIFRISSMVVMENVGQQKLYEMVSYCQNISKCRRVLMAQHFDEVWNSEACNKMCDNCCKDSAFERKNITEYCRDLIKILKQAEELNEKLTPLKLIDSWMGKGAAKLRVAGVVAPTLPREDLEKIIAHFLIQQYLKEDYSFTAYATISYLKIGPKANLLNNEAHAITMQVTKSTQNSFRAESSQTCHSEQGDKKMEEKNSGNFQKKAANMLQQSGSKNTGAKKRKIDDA

NC1CCN(O)C1=O (stereo unspecified)
inactive: outcome [1] | Potency [2] | Potency [3] | Potency [4] | Potency [5] | Potency [6] | Potency [7] | Potency [8] | Potency [9] | Potency [10] | outcome [11] | Potency [12] | Potency [13] | Potency [14] | outcome [15]

CC(C)C[C@H](NC(=O)C1OC1C(=O)O)C(=O)NCCCCN=C(N)N (stereo partly specified)
inactive: outcome [1] | Potency [16] | Potency [3] | outcome [11] | Potency [12] | Potency [13]
active: Potency [4] 4.47 µM | Potency [5] 3.16 µM | Potency [6] 2.51 µM | Potency [7] 3.55 µM | Potency [8] 6.31 µM | Potency [9] 2.51 µM | Potency [10] 2.51 µM

Cn1c(=O)c2[nH]c(-c3ccc(S(=O)(=O)O)cc3)nc2n(C)c1=O
inactive: outcome [17] | outcome [1] | Potency [16] | Potency [3] | Potency [8] | outcome [11] | Potency [13] | Potency [14]

CCCn1c(=O)c2[nH]c(-c3ccc(S(=O)(=O)O)cc3)nc2n(CCC)c1=O
inactive: outcome [17] | outcome [1] | Potency [16] | Potency [3] | Potency [4] | Potency [6] | Potency [7] | Potency [8] | outcome [11] | Potency [13] | Potency [14]

COc1ccccc1N1CCN(CCCCN2C(=O)c3ccccc3C2=O)CC1
active: Potency [6] 12.6 µM | Potency [9] 3.55 µM
inactive: outcome [17] | outcome [1] | Potency [16] | Potency [2] | Potency [4] | Potency [7] | Potency [8] | outcome [11] | Potency [12] | Potency [13] | Potency [14]

COc1cc(N)c(Cl)cc1C(=O)OCCN1CCCCC1
inactive: outcome [17] | outcome [1] | Potency [16] | Potency [2] | Potency [6] | Potency [7] | Potency [8] | Potency [10] | outcome [11] | Potency [12] | Potency [13] | Potency [14]

N[C@@H](Cc1ccc(F)cc1)C(=O)O
active: Potency [4] 12.6 µM | Potency [5] 14.1 µM | Potency [6] 11.2 µM | Potency [7] 17.8 µM | Potency [9] 11.2 µM | Potency [10] 12.6 µM
inactive: outcome [1] | Potency [16] | Potency [3] | Potency [12] | Potency [13] | Potency [14]

O=[N+]([O-])c1cccc2c(Br)[nH]nc12
inactive: outcome [17] | outcome [1] | Potency [16] | Potency [3] | Potency [4] | Potency [6] | Potency [7] | Potency [8] | Potency [9] | Potency [10] | outcome [11] | Potency [12] | Potency [13]

CNC(=O)c1cc2c(cn1)[nH]c1ccccc12
inactive: outcome [17] | outcome [1] | Potency [2] | Potency [3] | Potency [7] | Potency [12] | Potency [13] | Potency [14]
active: Potency [4] 12.6 µM | Potency [9] 12.6 µM

O=C(O)Cc1c[nH]c2ccc(O)cc12
-19.7%: max response [18, 19]
inactive: outcome [17] | activity change, negative = inhibition [18] 1.1% | Potency [16] | Potency [2] | Potency [4] | Potency [5] | Potency [7] | Potency [8] | Potency [12] | Potency [13] | Potency [14]
-16.3%: max response [18, 20]

O=c1cc(-c2ccccc2)[nH]c2nc(Cl)ccc12
inactive: outcome [17] | activity change, negative = inhibition [18] 0.241% | Potency [16] | Potency [2] | Potency [3] | Potency [8] | Potency [12] | Potency [13]
65%: max response [18, 20]
61.8%: max response [18, 19]
active: Potency [4] 10 µM | Potency [5] 14.1 µM | Potency [9] 10 µM

O=c1ccn([C@@H]2O[C@H](COP(=O)(O)OP(=O)(O)O)[C@@H](O)[C@H]2O)c(=O)[nH]1
-6.87%: max response [18, 19]
-4.31%: max response [18, 20]
inactive: activity change, negative = inhibition [18] 1.87% | Potency [16] | Potency [2] | Potency [3] | Potency [4] | Potency [5] | Potency [7] | Potency [8] | Potency [9] | Potency [10] | Potency [12] | Potency [13]

CC(C)NC[C@H](O)COc1cccc2ccccc12
29.6%: max response [18, 20]
19.6%: max response [18, 19]
inactive: activity change, negative = inhibition [18] 8.19%

N[C@H](C(=O)O)c1cc(O)cc(O)c1
inactive: outcome [17] | activity change, negative = inhibition [18] 10.3% and 1.43% and 0.261% | Potency [16] | Potency [2] | Potency [3] | Potency [4] | Potency [5] | Potency [6] | Potency [7] | Potency [8] | Potency [9] | Potency [10] | outcome [11] | Potency [12] | Potency [13]
19.7% and 15.4% and -15.9%: max response [18, 20]
7.08% and 3.62% and -19%: max response [18, 19]

C/C(=C\c1ccc(C(=O)O)cc1)c1ccc2c(c1)C(C)(C)CCC2(C)C
-3.14% and 29.9%: max response [18, 20]
-0.191% and 31.2%: max response [18, 19]
inactive: outcome [17] | activity change, negative = inhibition [18] -4.87% and -0.58% | Potency [16] | Potency [2] | Potency [5] | Potency [8] | Potency [10] | Potency [12]

NC(=O)CNCCC(c1ccccc1)c1ccccc1
-14.2%: max response [18, 20]
active: Potency [4] 4.47 µM | Potency [8] 4.47 µM | Potency [9] 2.24 µM
-14.5%: max response [18, 19]
inactive: outcome [17] | activity change, negative = inhibition [18] 0.71% | Potency [16] | Potency [2] | Potency [3] | Potency [7] | Potency [10] | Potency [12] | Potency [13]

CCCCCCCCCCCCCCCCCCOC[C@H](COP(=O)([O-])OCC[N+](C)(C)C)OC
55.6%: max response [18, 19]
57.7%: max response [18, 20]
inactive: activity change, negative = inhibition [18] 1.74% | Potency [16] | Potency [2] | Potency [3] | Potency [4] | Potency [5] | Potency [6] | Potency [7] | Potency [8] | Potency [9] | Potency [10] | outcome [11] | Potency [13]

Cc1cccc(C(=O)NCN2CCN(c3ccccc3C#N)CC2)c1
-23.9%: max response [18, 19]
-22.6%: max response [18, 20]
inactive: outcome [17] | activity change, negative = inhibition [18] 0.112% | Potency [16] | Potency [2] | Potency [3] | Potency [4] | Potency [6] | Potency [7] | Potency [10] | Potency [12] | Potency [13]

CN(C)C(=O)/N=N/C(=O)N(C)C
inactive: outcome [1] | Potency [3] | Potency [4] | Potency [5] | Potency [6] | Potency [7] | Potency [8] | Potency [9] | Potency [10] | Potency [12] | Potency [13] | Potency [14]
